Source: PubChem BioAssay AID2517 (National Center for Advancing Translational Sciences (NCATS), 2012)
Several values for one entry are separate records, joined by “and”; a condition that tells them apart may be missing. Equal entries are not always repeated. Screen size: about 350,000 compounds; about 1,200 (0.34%) were called active. Entries that show only a call come without a potency. About 3% were inconclusive and are not listed. The call rests on the fitted dose curve; in most records, active means well fitted inhibition curve with a large enough effect; inconclusive means small, poorly fitted or top-dose-only effect; inactive means no such curve, though single readings can be large or run the other way. For the sample, actives were picked, then their nearest neighbours and some compounds at random.

Biological target: DNA repair nuclease/redox regulator APEX1 (Homo sapiens) (UniProt P27695)
Sequence (P27695 whole entry, looked up): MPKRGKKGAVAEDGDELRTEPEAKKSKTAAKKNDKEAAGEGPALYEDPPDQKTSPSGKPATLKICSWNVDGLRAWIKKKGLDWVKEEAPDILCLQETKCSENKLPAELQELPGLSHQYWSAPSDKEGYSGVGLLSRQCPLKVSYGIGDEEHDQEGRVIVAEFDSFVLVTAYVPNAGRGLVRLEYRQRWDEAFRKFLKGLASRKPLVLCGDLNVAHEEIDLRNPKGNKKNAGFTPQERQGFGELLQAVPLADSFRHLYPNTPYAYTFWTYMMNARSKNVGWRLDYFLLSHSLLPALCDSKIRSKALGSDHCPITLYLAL
Assay: qHTS Assay for Inhibitors of the Human Apurinic/apyrimidinic Endonuclease 1 (APE1); further: nearly all actives have a fitted effect of over 55% in size
Details: recombinant APE1, TAMRA/BHQ-2 abasic DNA cleavage fluorescence; activity change, negative = inhibition: at 65.8 µM (top of the series)
Source text: The apurinic/apyrimidinic endonuclease APE1 is the primary mammalian enzyme responsible for the removal of abasic (or AP) sites in DNA and functions centrally in the base excision DNA repair (BER) pathway. […] Thus, targeting APE1 could improve the efficacy of current treatment paradigms by promoting selective sensitization or protection of diseased and normal cells, respectively.
Inhibition of APE1 activity was screened by utilizing double-stranded short substrate containing tetrahydrofuran (THF) abasic site labeled with rhodamine-type fluorophore (TAMRA) at the 5'-end and with non-fluorescent Black Hole Quencher-2 (BHQ-2) at the opposing 3'-end. An increase in the fluorescence intensity due to incision of the abasic site by APE1 was used to measure the enzyme activity.
NIH Chemical Genomics Center [NCGC]
NIH Molecular Libraries Probe Centers Network [MLPCN]
Assay Provider: David M. Wilson, III, National Institute on Aging, NIH
Three uL of enzyme solution (0.75 nM APE1 final concentration) was dispensed to 1536-well Greiner black solid bottom plates. […] The plates were incubated for 15 min at room temperature, and then 1 uL of substrate solution (50 nM final concentration of TAMRA/BHQ-2) was added to start the reaction. The plates were immediately transferred into ViewLux High-throughput CCD imager (Perkin-Elmer) in order to measure the reaction progress in kinetic mode (three reads every 60 seconds) using 525 nm excitation and 598 nm emission fluorescence protocol. The fluorescence intensity difference between the third and the first time points was used to compute reaction progress. Results were normalized to buffer only columns and NSC13755 positive controls and negative control DMSO treated wells.
Potency means the concentration at half of the fitted maximal effect.

SMILES	Potency	activity change, negative = inhibition
O=C(CCC1CCCN(C(=O)Cc2ccc(F)cc2)C1)N1CCN(c2ccccn2)CC1 (stereo not drawn)	inactive	
C=CCNc1oc(-c2cccnc2)nc1C#N	inactive	
O=C(NCc1ccccn1)c1ccc2nc(-c3ccco3)c(-c3ccco3)nc2c1	10 µM (active)	
CCCCCCCC/C=C\CCCCCCCC(=O)NCC(=O)O	inactive	
CC(C)(C)c1ccc(OC2C=CC(C#Cc3ccccc3)OC2CO)cc1 (stereo not drawn)		3.5% [at 12.4 µM] (inactive)
Cc1ccc(C(=O)NNC(=O)c2cc3cc4ccccc4nc3s2)cc1	22.4 µM (active)	
CSc1nnc(SCc2nc3sc(C(=O)O)c(C)c3c(=O)[nH]2)s1	25.1 µM (active)	
Clc1ccc(CSc2nnc3c(n2)[nH]c2ccccc23)cc1	inactive	
COC(=O)CC1c2ccccc2C(Cc2ccc(OC)cc2)=C(C)N1C(=O)OC (stereo not drawn)		-8.37% [at 12.4 µM] (inactive)
c1ccc2cc(C3=NCCN3)ccc2c1	inactive	
CC(C)C(=O)Nc1c(O)c2ccccc2[nH]c1=O	inactive	
CC[C@H](C)[C@@H](NC(=O)O[C@@H]1C(=O)c2cc(OC)ccc2O[C@H]1c1cccc(OC)c1)C(=O)OC	inactive	
CC(=O)Oc1c2c(c3c(c1CC=C(C)C)O[C@@]14C(=CC5CC1C(C)(C)OC4(C/C=C(\C)C(=O)O)C5=O)C3=O)OC(C)(CCC=C(C)C)C=C2 (stereo partly drawn)	inactive	
OC[C@H]1O[C@@H](n2cnc3c(N[C@H]4CC5CCC4C5)ncnc32)[C@H](O)[C@@H]1O (stereo partly drawn)	inactive	
CC[C@H](C)[C@H](NC(=O)[C@H](Cc1ccc(O)cc1)NC(=O)[C@@H](NC(=O)[C@H](CCCN=C(N)N)NC(=O)[C@@H](N)CC(=O)O)C(C)C)C(=O)N[C@@H](Cc1cnc[nH]1)C(=O)N1CCC[C@H]1C(=O)N[C@@H](Cc1ccccc1)C(=O)O	inactive	
O=C(CSc1nnc(-c2ccco2)n1-c1ccccc1)NCCc1ccccc1	inactive	
Cc1ccc(N=C2NC(=O)/C(=C/C=C/c3ccco3)S2)cc1C	28.2 µM (active)	
C=CC1=C(C(=O)O)N2C(=O)[C@@H](NC(=O)/C(=N\OCC(=O)O)c3csc(N)n3)[C@H]2SC1	11.9 µM (active)	
O=C1C(c2[nH]c3ccccc3c2O)=Nc2ccccc21	7.94 µM (active) and 3.98 µM (active)	
C[C@H]1Cc2c(-c3ccccc3)nc3c(c2CO1)CN(C(=O)C1CC1)CC3		-1.16% [at 12.4 µM] (inactive)
Cc1ccc(NC(=O)O[C@@H]2C(=O)c3cc(Br)ccc3O[C@H]2c2ccc3c(c2)OCO3)cc1Br	inactive	
O=C(CCNC(=O)c1ccccc1Cl)NN=Cc1ccco1	inactive	

SMILES	Potency	activity change, negative = inhibition
CC/C=C/C/C=C/C/C=C/CCCCCCCC(=O)OCC	inactive	
CC(C)(C)OC(=O)C[C@@H]1C/C=C\C[C@@H](CC(=O)N(CCO)Cc2ccccc2)C(=O)N[C@H](Cc2ccccc2)COC1=O	inactive	
NC(=O)C1CCN(c2nc(-c3cccc(F)c3)cs2)CC1	inactive	
CC[C@@]12C=C(/C=C/c3ccccc3)[C@](CC)(C1)[C@H](c1ccccc1)CC2=O	inactive	
COc1ccc2[nH]c3c(C)c4cc[n+](C)cc4c(C)c3c2c1	12.6 µM (active)	
Cc1cc(C)c2c(=O)[nH]c(SCC(=O)Nc3ccc(Br)cc3)nc2n1	inactive	
O=C(c1ccco1)N1CCC[C@@]2(CCN(c3ccccc3)C2)C1	inactive	
CC(C)=CCN1CCC2(CCc3ccccc32)CC1	inactive	
COc1ccc(CCCOC(Cn2ccnc2)c2ccc(OC)cc2)cc1 (stereo not drawn)	inactive	
O=C(c1ccncc1)N1CCC2(CCCN(C(c3ccccc3)c3ccccc3)C2)CC1	inactive	
O=C(O)CC(C(=O)O)C(CC(=O)O)C(=O)O (stereo not drawn)	inactive	
COc1ccc2c(c1)O[C@@H](c1ccc3c(c1)OCO3)[C@H](OC(=O)NCc1ccco1)C2=O	inactive	
O=C(Nc1nc(-c2ccco2)c(-c2ccco2)s1)c1ccco1	inactive	
CC(C)(C)OC(=O)C[C@@H]1C/C=C\C[C@@H](CC(=O)NCCO)C(=O)N[C@H](Cc2c[nH]c3ccccc23)COC1=O	15 µM (active)	
Cc1ccc(C(=O)O)cc1-c1ccc(/C=C2\SC(=O)N(CC(=O)Nc3ccc4c(c3)OCO4)C2=O)o1	7.52 µM (active)	
CCCCC/C=C\C/C=C\CCCCCCCCCC(=O)NCC(=O)O	inactive	
Nc1ncnc2c1ncn2C1CC(O)C(CO)O1 (stereo not drawn)	inactive	
C[C@H]1COC(=O)[C@H](CC(=O)OC(C)(C)C)C/C=C\C[C@@H](CC(=O)N[C@H](CO)Cc2ccccc2)C(=O)N1	inactive	
COC(=O)[C@@H]1C[C@@]2(O)[C@H](O)[C@H](O)[C@H](O)C[C@H]2N1CC1CCCCC1	inactive	
O=C(OCC(COC(=O)c1ccccc1)(COC(=O)c1ccccc1)COC(=O)c1ccccc1)c1ccccc1	inactive	
COC(=O)C1(C(C)=O)CC2=CC[C@H]3C(=O)N(c4ccccc4)C(=O)[C@H]3[C@@H]2Cc2ccccc2[C@@H]1C[N+](=O)[O-] (stereo partly drawn)	inactive	
COc1ccc2[nH]c(=S)cc(C)c2c1	inactive	

SMILES	Potency	activity change, negative = inhibition
CC[C@H](C)[C@H](NC(=O)[C@H](CCCNC(=N)N)NC(=O)[C@H](CCCNC(=N)N)NC(=O)[C@H](CC(C)C)NC(=O)[C@H](Cc1ccccc1)NC(=O)CNC(=O)CNC(=O)[C@@H](N)Cc1ccc(O)cc1)C(=O)N[C@@H](CCCNC(=N)N)C(=O)N1CCC[C@H]1C(=O)N[C@@H](CCCCN)C(=O)N[C@@H](CC(C)C)C(=O)N[C@@H](CCCCN)C(=O)N[C@@H](Cc1c[nH]c2ccccc12)C(=O)N[C@@H](CC(=O)O)C(=O)N[C@@H](CC(N)=O)C(=O)N[C@@H](CCC(N)=O)C(=O)O	inactive	
C=C1CCN(C(CC(C)C)C(=O)N2CCOCC2)S(=O)(=O)c2ccccc21 (stereo not drawn)	inactive	
O=C(CCC1CCCN(C(=O)c2ccc(F)c(F)c2)C1)N1CCN(c2ccccn2)CC1 (stereo not drawn)	inactive	
COc1cccc(/C=C2/SC(=S)N(CC(=O)NC3C=CS(=O)(=O)C3)C2=O)c1 (stereo not drawn)	inactive	
O=C(CCNC(=O)c1ccccc1)NN=Cc1ccc(Br)o1	15 µM (active)	
CN1CCN2c3ccccc3Cc3ccccc3[C@@H]2C1	inactive	
COc1ccc(/C=C(\C#N)C(=O)OCC(=O)N(C)C2CCS(=O)(=O)C2)cc1 (stereo not drawn)	inactive	
Oc1ccc(O)c2c(O)cccc12	1.78 µM (active)	
OC(CCl)CCl	inactive	
C=C1C([C@@]2(C)C(OC(C)=O)CC(=O)O[C@@](C)(COC(C)=O)C2CC(=O)OC)C(OC=O)C(OC(=O)C(O)C(C)CC)[C@]2(C)C(c3ccoc3)CC(=O)C12O (stereo partly drawn)	inactive	
CC(C)(C)OC(=O)C[C@@H]1C/C=C\C[C@H](CC(=O)N[C@@H](CO)Cc2ccccc2)C(=O)N[C@H](Cc2ccccc2)COC1=O	inactive	
O=C(CN1CCN(S(=O)(=O)/C=C/c2ccccc2)CC1)NC(=O)NCc1ccco1	22.4 µM (active)	
COc1ccccc1CNc1ccnc(-c2c(C)noc2C)n1	inactive	
C1CCC2OC2C1 (stereo not drawn)	inactive	
CCCCC[C@H](O)/C=C/[C@@H]1[C@@H](CC(=O)CCC(=O)O)[C@@H](O)C[C@H]1O	inactive	
CCCn1c(-c2ccc(F)cc2)nc2c(NC3CCN(Cc4ccccc4)C3)nc(C)nc21 (stereo not drawn)	inactive	
COc1ccc2[nH]c(C(=O)N3CCN(C)CC3)c(C)c2c1	inactive	
COc1cccc([C@@H]2Oc3ccc(Br)cc3C(=O)[C@H]2OC(=O)NCCc2ccc(OC)c(OC)c2)c1	inactive	
CC(C)(C)n1ncc2c(=O)n(Cc3ccc(C(=O)c4ccccc4)cc3)cnc21	inactive	
NC(=O)c1sc(-c2ccsc2)cc1N	inactive	
COc1cccc(-c2cc(NCCc3c[nH]c4ccc(OC)cc34)ncn2)c1	inactive	
CCOC(=O)C1=C(C)N=C2c3ccccc3C(=O)C2C1c1ccc(Br)cc1 (stereo not drawn)	inactive	

SMILES	Potency	activity change, negative = inhibition
Cc1cccc2c3c(ccc12)C1=C(C(=O)C3=O)C(C)CO1 (stereo not drawn)	inactive	
Cc1ccc(OCCCC(=O)NC(C)c2ccccc2)c(C)c1 (stereo not drawn)	inactive	
Cc1ccc(-c2nc(SCC(=O)Nc3ccccc3OC(F)F)c3c(C)c(C(=O)O)sc3n2)cc1	39.8 µM (active)	
CC(C)C1=CC2=CC[C@@H]3[C@](C)(CO)CCC[C@]3(C)C2CC1 (stereo partly drawn)	inactive	
CNS(=O)(=O)c1cccc(C(=O)OCC(=O)N2c3ccccc3NC(=O)C2(C)C)c1	15 µM (active)	
C=C/C1=C/Cc2ccccc2[C@H](C[N+](=O)[O-])C(C(=O)OC)(C(=O)OC)C1	inactive	
CC/C=C\C/C=C\C/C=C\C/C=C\C/C=C\C/C=C\CCC(=O)NC(C)C(=O)O (stereo not drawn)	inactive	
O=C(NCCc1ccco1)c1nn(Cc2ccccc2)c(=O)c2ccccc12	inactive	
CN[C@@H]1[C@H](O[C@H]2[C@H](O[C@H]3[C@H](O)[C@@H](O)[C@H](N=C(N)N)[C@@H](O)[C@@H]3N=C(N)N)O[C@@H](C)[C@]2(O)CO)O[C@@H](CO)[C@H](O)[C@H]1O	inactive	
O=C1CSc2ccc(C(=O)NCc3ccccn3)cc2N1	inactive	
CC/C=C\C/C=C\C/C=C\C/C=C\C/C=C\C/C=C\CCC(=O)NCCc1ccc(O)c(O)c1	inactive	
COc1ccc2c(=O)cc(-c3ccccc3)oc2c1O	inactive	
CN(C(=O)COC(=O)Cc1ccccc1[N+](=O)[O-])C1CCS(=O)(=O)C1 (stereo not drawn)	inactive	
COC(=O)C/C=C/[C@@H](C)[C@H](NC(=O)OCC(Cl)(Cl)Cl)c1ccccc1	inactive	
C=C1C(=O)C23C(O)C1CCC2[C@]12COC3(O)C(O)C1C(C)(C)CC[C@H]2O (stereo partly drawn)	inactive	
COc1ccccc1NC(=O)CSc1nc2sc3c(c2c(=O)n1-c1ccccc1)CCN(C)C3	inactive	
O=C(c1cc(C(F)(F)F)cc(C(F)(F)F)c1)N1CCC2(CCCN(c3ccccn3)C2)CC1	inactive	
CCOC(=O)C1=NOC(Cn2cc(C(C)=O)c(=O)[nH]c2=O)C1 (stereo not drawn)	inactive	
Cc1ccc(C(=O)Nc2ccc3c(c2)OCO3)cc1S(=O)(=O)N1CCCCC1	inactive	
CC1(OC(=O)c2ccc(Cl)nc2)C(=O)Cc2cc(-c3ccsc3)ncc2C1=O (stereo not drawn)		-0.549% [at 12.4 µM] (inactive)
COc1cccc(S(=O)(=O)NCc2ccc(C(=O)NCc3ccccn3)cc2)c1	inactive	
CN(C(=O)COC(=O)c1cc(-c2ccco2)nc2ccccc12)C1CCS(=O)(=O)C1 (stereo not drawn)	7.94 µM (active)	
